The panel holds about 83,000 compounds, 20% with a hit somewhere; the sample as a whole holds those more often.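 96-well plates, one dose, 48 hours. Percent growth reported; active if below 10.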 A number with no mark means an inactive call. Calls of active or inactive are those of the source.
Assays:
Test in all cases: NCI-60 one-dose screen, 48 h (100 = growth as untreated, 0 = no growth, -100 = all killed)
Settings in all cases: 10 µM unless noted
SK-MEL-2 melanoma = test system: SK-MEL-2 melanoma
EKVX NSCLC = test system: EKVX NSCLC
SN12C renal = test system: SN12C renal
UO-31 renal = test system: UO-31 renal
TK-10 renal = test system: TK-10 renal
ACHN renal = test system: ACHN renal
CAKI-1 renal = test system: CAKI-1 renal
CCRF-CEM leukemia = test system: CCRF-CEM leukemia
MOLT-4 leukemia = test system: MOLT-4 leukemia
RPMI-8226 leukemia = test system: RPMI-8226 leukemia
OVCAR-8 ovarian = test system: OVCAR-8 ovarian
OVCAR-5 ovarian = test system: OVCAR-5 ovarian
OVCAR-4 ovarian = test system: OVCAR-4 ovarian
SK-OV-3 ovarian = test system: SK-OV-3 ovarian
IGROV1 ovarian = test system: IGROV1 ovarian
OVCAR-3 ovarian = test system: OVCAR-3 ovarian
HS 578T breast = test system: HS 578T breast
NCI/ADR-RES ovarian = test system: NCI/ADR-RES ovarian
SR leukemia = test system: SR leukemia

| Structure (SMILES) | growth (SK-MEL-2 melanoma) | growth (EKVX NSCLC) | growth (SN12C renal) | growth (UO-31 renal) | growth (TK-10 renal) | growth (ACHN renal) | growth (CAKI-1 renal) | growth (CCRF-CEM leukemia) | growth (MOLT-4 leukemia) | growth (RPMI-8226 leukemia) [%] | growth (OVCAR-8 ovarian) | growth (OVCAR-5 ovarian) | growth (OVCAR-4 ovarian) | growth (SK-OV-3 ovarian) [%] | growth (IGROV1 ovarian) | growth (OVCAR-3 ovarian) | growth (HS 578T breast) | growth (NCI/ADR-RES ovarian) | growth (SR leukemia) |
| --- | --- | --- | --- | --- | --- | --- | --- | --- | --- | --- | --- | --- | --- | --- | --- | --- | --- | --- | --- |
| CS(=O)(=O)c1ccc(-c2[nH]c3ccc(F)cc3c2/C=N/NC(N)=S)cc1 | 27.4% | 31.8% | 21% | 40.2% | 37.8% | 25.2% | 39.4% | 2.97% (active) | 11.7% | 12 | 20.8% | 28.2% | 50% | 13.4 | 29% | 11.8% | 28% | 11.1% |  |
| CN1CCN(C(=O)[C@]23CCC(C)(C)C[C@@H]2C2=CC[C@@H]4[C@@]5(C)Cc6c([nH]c7ccccc67)C(C)(C)[C@@H]5CC[C@@]4(C)[C@]2(C)CC3)CC1 | 95.1% | 77% | 88.1% | 57.7% | 92.4% | 86.9% | 55.2% | 71% | 63% | 71.6 | 79.6% | 79.8% | 72% | 76.8 | 84.4% | 78.3% | 73.2% | 89.9% |  |
| Cc1ccc(/C=C(\C#N)n2nnc3cc(Cl)c(Cl)cc32)cc1 | 26% | 36.5% | 19.5% | 0.755% (active) | 44.6% | 25.7% | 22.2% | 9.85% (active) | 9.51% (active) |  | 14.8% | 13.3% | 29.3% |  | 12.2% | -35.2% (active) | 11.7% | -25.5% (active) | 17.3% |
| COc1cc2cc(Oc3ccc(NC(=O)Nc4cc(C(F)(F)F)cc(C(F)(F)F)c4)cc3)c(C)nc2cc1OCCN1CCCCC1 | -35.6% (active) | -73.1% (active) | -92.6% (active) | -98.9% (active) | -72.4% (active) | -100% (active) | -76.7% (active) | -26.7% (active) | -44.4% (active) |  | -48.1% (active) | -65.9% (active) | -90.6% (active) |  | -78.4% (active) | -91.4% (active) | -44.1% (active) | -66.9% (active) | -29.5% (active) |
| O=C(NCCOCCOCCOCCNC(=O)c1cc2c(o1)C(=O)c1ccccc1C2=O)NC12CC3CC(CC(C3)C1)C2 | -17.9% (active) | -4.03% (active) | -68.2% (active) | -59% (active) | -3.88% (active) | 0.47% (active) | -5.41% (active) | 18.8% | 12.1% |  | 1.25% (active) | -69.9% (active) | -72.8% (active) |  | 6.23% (active) | -32% (active) | -30.3% (active) | 8.9% (active) | 14.8% |
| COc1ccc(/C=C2\COc3ccc(O)cc3C2=O)cc1OC | 97.1% | 96.3% | 59.3% | 66.6% | 93.1% | 73% | 62.3% | 3.05% (active) | 48% |  | 46.4% | 86.8% | 92.8% | 93.1 | 89.5% | 28.4% | 80.4% | 98.4% | 1.44% (active) |
| Cc1[nH]c(-c2nc3ccccc3[nH]2)c(C)c1C(=O)N1CCc2sccc2C1 | 107% | 91.9% | 89.2% | 77.9% | 106% | 99.5% | 85.1% | 88.7% | 93.3% |  | 91.2% | 83.5% | 83.3% |  | 98.5% | 95% | 87.7% | 93.2% | 97.7% |
| O=C(/C=C/c1ccccc1)c1ccc2ccccc2c1 | 98.4% | 86.7% | 99.7% | 73.9% | 44.4% | 16.2% | 83.9% | 23% | 74.5% |  | 100% | 106% | 97% | 103 | 76.2% |  | 145% | 101% | 48.1% |
| CCn1c(Sc2nnc(NC(=O)CSC(=S)N3CCCCC3)s2)nc2c1c(=O)n(C)c(=O)n2C | 81.2% | 88.5% | 96.6% | 79.8% | 95.8% | 77.5% | 47.7% | 84.7% | 97.6% |  | 92.8% | 93.6% | 84% |  | 78.5% | 56.5% | 91.4% | 42.2% | 44.8% |
| N=C(N)c1ccc(-c2ccc(-c3ccc(Cl)c(Cl)c3)o2)nc1 | 108% | 97.3% | -72.8% (active) | -92% (active) | 116% | -86.9% (active) | 87.1% | 2.34% (active) | 9.85% (active) |  | -16.1% (active) | 39% | -68.4% (active) |  | 22.3% | -80.8% (active) | 94.8% | 32.2% | 1.79% (active) |
| O=C1Nc2ccccc2/C1=N/N=C/c1ccsc1 | 107% | 90.9% | 95.3% | 74.8% | 137% | 102% | 92% | 101% | 103% |  | 102% | 115% | 90.4% |  | 101% | 103% | 94.4% | 110% | 88.6% |
| O=C(CC12CC3CC(CC(C3)C1)C2)NCCOCCOCCNC(=O)c1cc2c(o1)C(=O)c1ccccc1C2=O | -42% (active) | -66.4% (active) | -96.3% (active) | -60.1% (active) | -27.1% (active) | -74% (active) | -65.8% (active) | 12.6% | -4.92% (active) |  | -2.31% (active) | -96.9% (active) | -99.1% (active) |  | -43.9% (active) | -40.8% (active) | -24.6% (active) | -24.6% (active) | 9.52% (active) |
| NS(=O)(=O)Oc1ccc(-c2sc3cc(O)ccc3c2C(=O)c2ccc(OCCN3CCCCC3)cc2)cc1 | 84% | 72.3% | 69.1% | 43.6% | 72.4% | 60.9% | 49.3% | 25.9% | 11% |  | 63.9% | 87.2% | 58.4% |  | 75.6% | 62.6% | 37.8% | 80.4% | 4.91% (active) |
| O=C(NCCOCCOCCNc1cccc2c1C(=O)N(C1CCCNC1=O)C2=O)c1cc2c(o1)C(=O)c1ccccc1C2=O (configuration not stated) | -13.6% (active) | 17.7% | -74.3% (active) | -19.8% (active) | 8.39% (active) | 14% | -10.1% (active) | 14.9% | 8.89% (active) |  | 3.33% (active) | -84.5% (active) | -98.1% (active) |  | -15.4% (active) | -25% (active) | -22.2% (active) | 48.6% | 13.3% |
| Cc1[nH]c(-c2nc3ccccc3[nH]2)c(C)c1C(=O)N1CCOCC1 | 99.6% | 91.2% | 86.8% | 82.2% | 106% | 98.3% | 101% | 112% | 105% |  | 106% | 98% | 99.8% |  | 99.4% | 103% | 90.4% | 101% | 98.6% |
| O=C(CC12CC3CC(CC(C3)C1)C2)NCCOCCOCCOCCNC(=O)c1cc2c(o1)C(=O)c1ccccc1C2=O | -27.6% (active) | -27.1% (active) | -90.7% (active) | -68.5% (active) | -3.88% (active) | -22.4% (active) | -27% (active) | 13% | 7.19% (active) |  | 12.4% | -87.9% (active) | -95.9% (active) |  | -10.8% (active) | -42.9% (active) | -27.2% (active) | -15% (active) | 7.13% (active) |
| N#C/C(=C\c1ccc(Br)cc1)n1nnc2cc(Cl)c(Cl)cc21 | 33.9% | 59.6% | 35% | 35.1% | 59.6% | 41% | 21.9% | 8.21% (active) | 6.13% (active) |  | 22.2% | 46.2% | 21.6% |  | 23.3% | 5.17% (active) | 51.3% | 7.03% (active) | 10% |

Reference: PubChem BioAssay (NCI)
